Assay outcomes (PubChem BioAssay)
VP16 counter – inhibits Gal4-VP16 luciferase reporter, ROR gamma counter-screen; Drosophila S2 Gal4-VP16 UAS-luciferase, luminescence, 20 h; Potency, µM (top dose mostly 53.6 µM), actives largely listed as inhibitors; 3.5% of 310,000 active; AID 2546;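 also: Gal4-VP16 expression switched on by copper sulfate through the metallothionein promoter; nearly all actives have a fitted effect of over 50% in size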
DT40 TDP1 CPT – growth inhibition of DT40 Tdp1-/-;hTDP1 cells with camptothecin (screen for TDP1 inhibitors); Potency, µM (doses to about 46.2 µM), hits mostly inhibitors; chicken DT40 Tdp1-/-;hTDP1 cells + 20 nM CPT, ATP luminescence, 48 h; 12% of 420,000 active; also: nearly all actives have a fitted effect of over 55% in size
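Chicken DT40 Tdp1-/- cells complemented with human TDP1, 400 cells/well, exposed to compounds plus 20 nM camptothecin for at least 48 h at 37 C; viability read as ATP content by CellTiter-Glo luminescence.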
ELG1 DNA repair – inhibitors of ELG1-dependent DNA repair in HEK293T cells | HEK293T ELG1-luciferase reporter, luminescence, 16 h; DNA damage induced by 5-fluorouridine | Potency, µM (doses to about 46.1 µM), most hits filed as inhibitors | 2.3% of 330,000 active | AID 504467; also: nearly all actives have a fitted effect of over 55% in size
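Overnight (16 hr) co-exposure of 2,000 cells/well to 5-fluorouridine and compound at 37 °C preceded detection. Luciferase was quantified via ONE-Glo luminescence; loss of signal denotes inhibition.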
RORgamma inh – inhibitors of mouse ROR gamma transcriptional activity; Drosophila S2 Gal4-RORgamma UAS-luciferase reporter, 20 h; Potency, µM (top dose mostly 53.6 µM), most hits filed as inhibitors; 5.4% of 310,000 active; AID 2551; also: nearly all actives have a fitted effect of over 60% in size
Target sequence (P51450 whole entry, looked up, the tested form may be a part): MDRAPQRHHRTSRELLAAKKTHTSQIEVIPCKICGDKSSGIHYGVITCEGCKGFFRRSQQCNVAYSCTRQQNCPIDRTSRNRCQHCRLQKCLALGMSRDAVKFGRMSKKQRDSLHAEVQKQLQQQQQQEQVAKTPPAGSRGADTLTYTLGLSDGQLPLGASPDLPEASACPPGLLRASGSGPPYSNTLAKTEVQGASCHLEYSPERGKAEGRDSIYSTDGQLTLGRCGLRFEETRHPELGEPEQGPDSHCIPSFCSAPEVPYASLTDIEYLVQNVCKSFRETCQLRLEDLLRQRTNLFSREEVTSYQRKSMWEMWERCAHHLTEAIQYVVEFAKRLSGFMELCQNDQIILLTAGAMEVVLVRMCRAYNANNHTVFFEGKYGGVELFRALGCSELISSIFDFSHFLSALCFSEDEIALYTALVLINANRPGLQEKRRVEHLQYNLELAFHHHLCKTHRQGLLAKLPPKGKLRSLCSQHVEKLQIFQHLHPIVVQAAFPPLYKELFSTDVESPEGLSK
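Luciferase reporter read in Schneider cells carrying Gal4-RORγ (mouse) and UAS-Photinus luciferase; cells given compound 1 h before 700 uM copper sulfate induction, then incubated 20 h at ambient temperature.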
IL-1B inflam inh – inhibitors of inflammasome signaling (IL-1 beta secretion) | THP-1 LPS/ATP IL-1B secretion, AlphaLISA, 16 h; active compounds read low | AID 743279 | 4.7% of 360,000 active | activity change, % at 57.5 µM; in the data active = activity change below about -50%; inconclusive = mostly about -30% to -49%
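Secreted IL-1B measured by AlphaLISA bead assay after 16 h compound exposure of THP-1 cells; compounds (final up to 57.5 uM) added 1 h before LPS (250 ng/mL) and ATP (1.25 mM) stimulation; lower signal means less secretion.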
TDP1 cell noCPT – qHTS for Inhibitors of human tyrosyl-DNA phosphodiesterase 1 (TDP1): qHTS in cells in absence of CPT; DT40 Tdp1-/- hTDP1 cells, no CPT, ATP luminescence, 48 h; Potency, µM (doses to about 46.2 µM), hits mostly inhibitors; 15% of 420,000 active; AID 686978, 2013; also: nearly all actives have a fitted effect of over 55% in size
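Growth kinetics read by CellTiter-Glo luminescence after ≥48 hr at 37 °C. Cells: DT40 Tdp1-/- stably carrying human TDP1, 400 per well, compound exposure in the absence of CPT (DMSO vehicle).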
Each line names hits and unclear results; the compound was inactive in the other large screens. This is a sample that favours compounds with a hit; in the whole collection about 21% have one here. Unless noted, calls follow the shape of the dose curve; as a rule, active = well fitted curve in the direction sought with a large enough effect; inconclusive = small, poorly fitted or top-dose-only effect, or another doubt; inactive = no such curve, though single readings can be large; an effect the other way counts as inactive or inconclusive.

Cc1c(C(=O)Nc2ccc3c(c2)OCO3)sc2nc(-c3ccccc3)cn12	DT40 TDP1 CPT inconclusive, TDP1 cell noCPT inconclusive
CC(NCC(O)c1ccc([N+](=O)[O-])cc1)C12CC3CC(CC(C3)C1)C2 (stereo not drawn)	VP16 counter inconclusive, DT40 TDP1 CPT inconclusive, IL-1B inflam inh -85, TDP1 cell noCPT inconclusive
COc1ccc(CN2C(=O)C(NC(=O)c3ccccc3C)(C(F)(F)F)N=C2c2ccccc2)cc1 (stereo not drawn)	DT40 TDP1 CPT 21µM, TDP1 cell noCPT 15µM (no result: VP16 counter, ELG1 DNA repair, RORgamma inh, IL-1B inflam inh)
NC(=O)c1ncn(C2OC(CO)C(O)C2O)c1N (stereo not drawn)	none (no result: ELG1 DNA repair, IL-1B inflam inh)
O=c1c2cnn(-c3ccccc3)c2nc(-c2cccs2)n1-c1ccc(Cl)cc1	DT40 TDP1 CPT 0.46µM, TDP1 cell noCPT 0.58µM
Cc1ccc(NC(=O)Cc2nc(-c3c[nH]c(C(=O)N4CCCC4)c3)cs2)c(C)c1	DT40 TDP1 CPT inconclusive, ELG1 DNA repair 16.4µM, TDP1 cell noCPT inconclusive (no result: VP16 counter, RORgamma inh)
CCCC(=O)OC1CC(C)N(C(=O)c2ccccc2)c2ccc(C)cc21 (stereo not drawn)	DT40 TDP1 CPT inconclusive, ELG1 DNA repair inconclusive, TDP1 cell noCPT 23µM
COc1cc2c(NC3CCN(C)CC3)nc(N3CCCN(C)CC3)nc2cc1OCCCCCC(N)=O	TDP1 cell noCPT inconclusive (no result: VP16 counter, ELG1 DNA repair, RORgamma inh, IL-1B inflam inh)
CC(OC(=O)CC(C)c1ccccc1)C(=O)Nc1ccc(Cl)cn1 (stereo not drawn)	none (no result: VP16 counter, RORgamma inh)
COCCn1c(=O)[nH]c(=O)c2c1nc(-c1cc(Br)c3c(c1)OCO3)n2Cc1ccccc1	ELG1 DNA repair inconclusive
COc1ccc(NS(=O)(=O)c2cc(NC(=O)c3ccccn3)ccc2OC)cc1Br	DT40 TDP1 CPT inconclusive, ELG1 DNA repair inconclusive, IL-1B inflam inh -56 (no result: VP16 counter, RORgamma inh)
C=CCn1c(CCC(O)COCCC)n[nH]c1=S (stereo not drawn)	none
Cc1ccnc(NCc2c(O)ccc3ccccc23)c1	none
Cc1ccc(NC(=O)c2c(NC(=O)c3ccccc3)sc3c2CCC3)cc1	none (no result: VP16 counter, ELG1 DNA repair, RORgamma inh, IL-1B inflam inh)
COc1ccc(C(=O)N/N=C/c2ccc(OC(=O)c3ccccc3)cc2)cc1	ELG1 DNA repair inconclusive
O=C1CCC(c2ccccc2)N1c1ccccc1 (stereo not drawn)	none (no result: VP16 counter, ELG1 DNA repair, RORgamma inh)
COc1cc(OC)cc(C(=O)N[C@H](C(=O)OCc2cc(=O)oc3cc(C)ccc23)C(C)C)c1	DT40 TDP1 CPT inconclusive, ELG1 DNA repair inconclusive, TDP1 cell noCPT inconclusive
O=C1CSC(c2cn(-c3ccccc3)nc2-c2ccccc2)N1Cc1ccco1 (stereo not drawn)	VP16 counter inconclusive, DT40 TDP1 CPT inconclusive, ELG1 DNA repair 18µM, TDP1 cell noCPT 18µM
COc1ccc(N2c3ccccc3CN(Cc3ccccc3)[C@@H](C)[C@H]2Cc2c(C)cccc2C)cc1	DT40 TDP1 CPT 18.4µM, TDP1 cell noCPT 16.4µM (no result: VP16 counter, ELG1 DNA repair, RORgamma inh)
O=C(O)c1ccc2cccnc2c1O	RORgamma inh 14.1µM
COc1cc(NC(=O)c2ccccc2[N+](=O)[O-])ccc1NC(=O)c1cc2ccccc2o1	DT40 TDP1 CPT 16.4µM, IL-1B inflam inh inconclusive, TDP1 cell noCPT 8.2µM (no result: VP16 counter, ELG1 DNA repair, RORgamma inh)
COc1cc2cc(CCCO)oc(=O)c2cc1OC	ELG1 DNA repair inconclusive (no result: VP16 counter, RORgamma inh)
CCOC(=O)c1c(NC(=O)c2ccc(S(=O)(=O)N(CC(C)C)CC(C)C)cc2)sc2c1CCN(CC)C2	DT40 TDP1 CPT 8.2µM, TDP1 cell noCPT 16.4µM (no result: VP16 counter, ELG1 DNA repair, RORgamma inh, IL-1B inflam inh)
COc1ccc(C(=O)CCC(=O)N2CCN(c3ccccc3)CC2)cc1	DT40 TDP1 CPT 16µM, TDP1 cell noCPT inconclusive
O=C(CSc1nnc(-c2cnccn2)n1Cc1ccco1)c1ccc(Cl)cc1	VP16 counter inconclusive, DT40 TDP1 CPT 23µM, RORgamma inh 10µM, TDP1 cell noCPT inconclusive
Cc1ccc(Cl)cc1N1CCN(C(=O)CCSCc2ccccc2F)CC1	DT40 TDP1 CPT inconclusive, TDP1 cell noCPT 23µM (no result: VP16 counter, ELG1 DNA repair, RORgamma inh, IL-1B inflam inh)
O=C(NCc1ccc(F)cc1)c1ccc(CS(=O)(=O)c2ccc(Br)cc2)o1	DT40 TDP1 CPT inconclusive, ELG1 DNA repair inconclusive, IL-1B inflam inh inconclusive, TDP1 cell noCPT 10µM
COc1cc(C(=O)N2CCN(CCc3ccccn3)CC2)cc(OC)c1OC	none (no result: VP16 counter, ELG1 DNA repair, RORgamma inh, IL-1B inflam inh)
CCCCn1c(N)nc2ccccc21	DT40 TDP1 CPT inconclusive, ELG1 DNA repair inconclusive, TDP1 cell noCPT inconclusive
COCCN=C1N[C@@H](c2ccccc2)C(C(=O)OC)=C(C)N1Cc1ccccc1	DT40 TDP1 CPT inconclusive, TDP1 cell noCPT 23µM
CC(C)c1ccc(S(=O)(=O)c2nnn3c2nc(NC2CCCC2)c2sccc23)cc1	none (no result: VP16 counter, ELG1 DNA repair, RORgamma inh, IL-1B inflam inh)
CN(C)c1ccc(-c2cc(Nc3ccc(F)cc3)ncn2)cc1	VP16 counter inconclusive, DT40 TDP1 CPT inconclusive, TDP1 cell noCPT inconclusive (no result: ELG1 DNA repair, IL-1B inflam inh)
O=C(Nc1ccc(O)c(-c2nc3ccccc3s2)c1)c1cccs1	ELG1 DNA repair inconclusive
CCOc1ccc(N(CC(=O)NC2CCCC2)S(=O)(=O)c2c(C)noc2C)cc1	none
CCn1c(=O)c(=O)[nH]c2cc(C(=O)N(C)Cc3ccc(OC)c(F)c3)ccc21	none
COCCn1c(=O)[nH]c(=O)c2c1nc(-c1ccc(-c3ccc(Cl)cc3[N+](=O)[O-])o1)n2Cc1ccccc1	VP16 counter inconclusive, DT40 TDP1 CPT 16.4µM, ELG1 DNA repair 13µM, RORgamma inh inconclusive, TDP1 cell noCPT 23.1µM
